Data reported in PubChem BioAssay (Tox21).
Inconclusive results are not listed. Values without a mark were called inactive. Calls follow the shape of the full dose curve.

Assay: p53 small molecule agonists, cell-based qHTS assay: qHTS cell viability counter screen (AID 1963581); also: nearly all actives have a fitted effect of over 45% in size
Conditions: p53RE-bla HCT-116 viability, ATP luminescence, 16 h; series mostly up to 66 µM; activity change, negative = cytotoxicity: at the top concentration
Outline: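 qHTS counter screen: 16 h compound exposure at 37 C of p53RE-bla HCT-116 cells (4,000 per well, seeded 5 h prior), cell viability by ATP luminescence.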
% is scaled to controls: 0 for no effect and ±100 for the full control effect.

SMILES | activity change, negative = cytotoxicity
NCCCNCCSP(=O)(O)O | 5.99% [at 5.99 µM]
NS(=O)(=O)c1cc2c(cc1Cl)NC(C(Cl)Cl)NS2(=O)=O (configuration not stated) | 14.9% [at 30.3 µM]
CCOC(=O)[C@H](CCc1ccccc1)N[C@@H](C)C(=O)N1CCC[C@H]1C(=O)O | 0.131% [at 30.3 µM]
COC(=O)[C@@H]1[C@H]2C[C@H]3c4[nH]c5ccccc5c4CCN3C[C@@H]2CC[C@@H]1O | -13.6% [at 30.3 µM]
Oc1cccc(O)c1O | 7.01%
COc1cc(C(=O)NC2CCCNC2)cc(OC)c1OC (configuration not stated) | -11.1% [at 30.3 µM]
CCN[C@@H]1C[C@H](N)[C@@H](OC2OC(CN)=CCC2N)[C@H](O)[C@H]1O[C@H]1OC[C@](C)(O)[C@H](NC)[C@H]1O (some centres not stated) | -18.4% [at 0.249 µM]
O=C(O)CCNC(=O)c1ccccc1 | 5.89% [at 30.3 µM]
CN1CCN(C(c2ccccc2)c2ccccc2)CC1 | 21.6% [at 30.3 µM]
CCCN(CCC)C(=O)C(CCC(=O)O)NC(=O)c1ccccc1 (configuration not stated) | 8.17% [at 30.3 µM]
CNS(=O)(=O)Cc1ccc2[nH]cc(CCN(C)C)c2c1 | 14.2% [at 30.3 µM]
CCN(CC)CCNC(=O)c1cc(S(C)(=O)=O)ccc1OC | -16.6% [at 30.3 µM]
CCOC(=O)[C@H](CCc1ccccc1)N[C@@H](C)C(=O)N1[C@H](C(=O)O)C[C@@H]2CCC[C@@H]21 | 0.436% [at 30.3 µM]
Nc1ccc(S(=O)(=O)NC(=O)c2ccccc2)cc1 | -2.12% [at 30.3 µM]
CN1CCN(c2c(F)cc3c(=O)c(C(=O)O)cn(CCF)c3c2F)CC1 | -1.64% [at 30.3 µM]
CCn1cc(C(=O)O)c(=O)c2cnc(N3CCCC3)nc21 | -0.227% [at 5.99 µM]
CCn1cc(C(=O)O)c(=O)c2cc(F)c(N3CCNCC3)cc21 | -15.4% [at 30.3 µM]
Cc1[nH]cnc1CN1CCc2c(c3ccccc3n2C)C1=O | -17.7% [at 30.3 µM]
CC(C)(C)NCC(O)COc1cccc2c1C[C@H](O)[C@H](O)C2 (some centres not stated) | -5.62% [at 30.3 µM]
O=C(Oc1ccccc1C(=O)O)c1ccccc1O | -13.8% [at 30.3 µM]
C[n+]1ccccc1/C=N/O | -0.103% [at 30.3 µM]
CC12CCC(CC1=O)C2(C)C (configuration not stated) | 27.6%
COC(=O)CCc1ccc(OCC(O)CNC(C)C)cc1 (configuration not stated) | 4.19% [at 30.3 µM]
NCCCCCC(=O)O | -7.44% [at 30.3 µM]
CCOc1cc(N)c(Cl)cc1C(=O)NCC1CN(Cc2ccc(F)cc2)CCO1 (configuration not stated) | 24.7% [at 30.3 µM]
CCCc1nn(C)c2c(=O)[nH]c(-c3cc(S(=O)(=O)N4CCN(C)CC4)ccc3OCC)nc12 | -6.69% [at 30.3 µM]
Cc1ccc(S(=O)(=O)NC(=O)NN2CC3CCCC3C2)cc1 (configuration not stated) | -4.81% [at 30.3 µM]
